Compound activity deposited in PubChem BioAssay by National Center for Advancing Translational Sciences (NCATS).
Most compounds without a hit are left out; they make up all but 0.96% or so of the library.
Resorufin autofl – qHTS Assay for Spectroscopic Profiling in Resorufin Spectral Region; max dye-equivalent concentration, M; 59,000 compounds, 0.04% hits; Compound fluorescence, resorufin region 547/598 nm, buffer; hits give high values
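Dye-equivalent concentration values derive from comparing each well's 547/598 nm fluorescence against resorufin standards included on every plate. Incubation was 15 min at room temperature in 100 mM Tris, pH 8.0.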
Fluorescein autfl – qHTS Assay for Spectroscopic Profiling in Fluorescein Spectral Region | Compound autofluorescence, 480/540 nm, fluorescein-equivalent; hits give high values | max fluorescein-equivalent concentration, M | 59,000 compounds, 0.91% hits; in the data active = max fluorescein-equivalent concentration above about 10 nM; inconclusive = between about 1.1 nM and that limit
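Normalized response (dye-equivalent concentration) derives from comparing each well's 540 nm emission, under 480 nm excitation, with plate-resident fluorescein standards. Compounds were held in 100 mM Tris, pH 8.0, for 15 min at room temperature.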
A647 autofl – qHTS Assay for Spectroscopic Profiling in A647 Spectral Region | Compound fluorescence, A647 channel (570/671 nm), Tris buffer | max dye-equivalent concentration, M | 59,000 tested, under 10 active
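Tris 100 mM pH 8.0; cpd + A647 stds pin-transferred; 15 min RT; CCD imager, ex 570/em 671. Output = A647-equivalent conc. per cpd conc.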
Rhodamine autofl – qHTS Assay for Spectroscopic Profiling in Rhodamine Spectral Region; Rhodamine-region fluorescence, 547/598 nm, Tris buffer; hits give high values; max dye-equivalent concentration, M; 59,000 compounds, 0.05% hits; in the data active = max dye-equivalent concentration above about 11 nM; inconclusive = between about 1.1 nM and that limit
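qHTS spectral profiling of compounds without any target or enzyme present, in pH 8.0 Tris buffer; plates were read after a 15-minute room-temperature incubation using the rhodamine-region filter set.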
Texas Red fluor – qHTS Assay for Spectroscopic Profiling in Texas Red Spectral Region; Compound fluorescence, Texas Red channel, 547/618 nm; hits give high values; max dye-equivalent concentration, M; 59,000 compounds, 0.06% hits; AID 587, 2007; in the data active = max dye-equivalent concentration above about 10 nM; inconclusive = between about 1.1 nM and that limit
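Compound titrations in 100 mM Tris pH 8.0 were incubated 15 min at room temperature and read at 547 nm excitation / 618 nm emission. Texas Red six-point standard curve on each plate converted fluorescence to dye-equivalent concentration.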
A488 autofl – qHTS Assay for Spectroscopic Profiling in A488 Spectral Region. compound autofluorescence, A488 spectral region, dye equivalency; Compound Type: qHTS ECL - MLSMR. max dye equivalency, M. 59,000 compounds, 0.1% hits. AID 591, 2007
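Read-out: relative fluorescence at 480/540 nm, expressed as Alexa 488 dye-equivalent concentration from a six-point A488 standard included per plate. Conditions: 100 mM Tris, pH 8.0; 15 min incubation, room temperature.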
A number is an active result; 0 = inactive; ? = inconclusive; ! = not active in a repeat. Unless noted, the rule behind the calls is not given here.

SMILES	Resorufin autofl	Fluorescein autfl	A647 autofl	Rhodamine autofl	Texas Red fluor	A488 autofl
Nc1cc(C(=O)O)[nH]c(=O)n1	0	1.1e-08M	0	0	0	0
COC(=O)C1=CO[C@@H](C)[C@H]2CN3CCc4c([nH]c5ccccc45)[C@@H]3C[C@H]12	0	1e-08M!	0	0	0	0
CCN(CC)c1ccc2c(c1)OC(N)=C(C#N)C2c1cccnc1 (configuration not stated)	0	4.8e-08M	0	0	0	?
CCOC(=O)N1CC=C2C(C#N)=C(N)C(C#N)(C#N)[C@H](c3ccccc3OCC)[C@H]2C1	0	?	0	0	?	0
CCN1C(=S)SC(=O)C1=C1C=C(C)N(Cc2ccco2)C(C)=C1	0	?	0	0	?	0
COc1cccc(C2=CC(c3ccc(C)cc3)n3ncnc3N2)c1 (configuration not stated)	0	1e-08M	0	0	?	0
CCCOc1cc(N)ccc1C(=O)OCCN(CC)CC	0	?	0	0	0	0
O=c1c(O)c(-c2ccc(O)c(O)c2)oc2c(OC[C@H]3O[C@@H](O)[C@@H](O)[C@H](O)[C@@H]3O)c(O)cc(O)c12	0	0	0	0	0	0
CCOC(=O)CCSc1nc(C)cc(C(F)(F)F)c1C#N	0	1.5e-08M	0	0	0	0
CCOc1ccc(C2C(C#N)=C(N)SC(N)=C2C#N)cc1OCC	0	1.4e-08M	0	0	0	0
CC1=c2c(oc3cc(O)c(Nc4c(C)cc(O)cc4O)c(C)c23)=CC(=O)C1=Nc1c(C)cc(O)cc1O	7.41e-08M	1.47e-08M	0	1.17e-07M	2.63e-07M	0
C=C[C@@]1(C)CC(=O)[C@@]2(O)[C@@]3(C)[C@H](O)CCC(C)(C)[C@@H]3[C@H](O)[C@H](OC(C)=O)[C@]2(C)O1	0	?	0	0	?	0
CCCOc1ccc(/C=c2\sc3nc(-c4ccco4)nn3c2=O)cc1OCC	0	3.2e-08M	0	0	0	?
Cn1c(=O)c2c(nc(C(=N)SCC(=O)O)n2C)n(C)c1=O	0	?	0	0	0	0
CCn1nc(C)c(/C=C2\CCCC3=C2OC(N)=C(C#N)C3c2c(C)nn(CC)c2C)c1C (configuration not stated)	0	2.42e-08M	0	0	0	0
Cc1ccc2[nH]c3c(c2c1)CN(C(=O)CN1CCSCC1)CC3	0	?	0	0	?	0
COc1ccc(-c2coc3ccc(O[C@@H]4O[C@@H](COC(C)=O)[C@@H](OC(C)=O)[C@@H](OC(C)=O)[C@H]4OC(C)=O)c(OC(C)=O)c3c2=O)cc1	0	0	0	0	0	0
CCCC1C2CN(C(C)C)CC=C2C(C#N)=C(N)C1(C#N)C#N (configuration not stated)	0	5.1e-08M	0	0	?	?
CCN(CC)c1ccc2cc(C(=O)Nc3ccc(-n4cnnn4)c(OC)c3)c(=O)oc2c1	0	6.71e-07M	0	0	0	3.42e-08M
Nc1ccc(CCNc2ncnc3c2ncn3[C@@H]2O[C@@H](CO)[C@H](O)[C@@H]2O)cc1	0	?	0	0	0	0
O=C(N/N=C\c1ccc2c(c1)CCC2)c1ccccc1O	0	?	0	0	0	0
CN(C)C=Nc1nonc1-c1ncn[nH]1	0	0	0	0	0	0
CCOc1ccc(C2C(C#N)=C(N)SC(N)=C2C#N)cc1OC	0	?	0	0	0	0
CCN[C@@H]1C[C@H](N)[C@H](O[C@H]2OC(CN)=CC[C@H]2N)[C@@H](O)[C@H]1O[C@H]1OC[C@@](C)(O)[C@@H](NC)[C@@H]1O	0	2.43e-08M	0	0	0	0
N#CC(C(=O)OC1CCCCC1)c1nc2ccccc2nc1N1CCCCC1 (configuration not stated)	0	1.26e-08M	0	0	0	0
SMILES	Resorufin autofl	Fluorescein autfl	A647 autofl	Rhodamine autofl	Texas Red fluor	A488 autofl
O=c1c(O)c(-c2cccs2)oc2ccccc12	0	3.2e-08M	0	0	?	?
Cc1ccnc(NS(=O)(=O)c2ccc(N=[N+]=[N-])cc2)n1	0	0	0	0	0	0
C/C(=N\NC(=O)c1ccncc1)c1ccc2ccccc2c1O	0	3.5e-08M	0	0	0	?
Nc1cc(-c2ccncc2)c[nH]c1=O	0	1.08e-08M	0	0	0	0
C=CCNc1nc(N)c(C(=O)Nc2cc(C)on2)s1	0	0	0	0	0	0
COc1ccccc1NC(=O)c1sc2nc(-c3ccco3)ccc2c1N	0	0	0	0	0	0
COC(=O)c1ccc(C2/C(=C(/O)c3ccc(OC)cc3)C(=O)C(=O)N2c2cc(C)on2)cc1 (configuration not stated)	0	1.02e-08M	0	0	0	0
c1ccc2c(-c3ccncc3)c[nH]c2c1	0	?	0	0	0	0
CN(C)CCCO[C@H]1[C@H]([C@H](O)CO)O[C@H]2OC(C)(C)O[C@@H]21	0	?	0	0	0	0
CN1CC=C2C(C#N)=C(N)C(C#N)(C#N)[C@H](c3cccc(Cl)c3)C2C1 (some centres not stated)	0	4.1e-08M	0	0	?	?
OC[C@@H]1NC[C@@H](O)[C@H]1O	0	0	0	0	0	0
CN(C)/C=c1\sc2c(C#N)cc(C(=O)c3ccc(Br)cc3)n2c1=O	0	8.11e-07M	0	0	0	4.29e-08M
O=S(=O)(O)c1ccc(N=Nc2ccc3c(S(=O)(=O)O)cccc3c2O)c2ccccc12	0	0	0	0	0	0
Cc1ccc2[nH]c3c(c2c1)CN(C(=O)CN1CCN(c2ccccn2)CC1)CC3	0	1.79e-08M	0	0	0	0
C=CCN1C(=O)C2(c3ccccc31)C1CCCC=C1C(C#N)=C(N)C2(C#N)C#N (configuration not stated)	0	0	0	0	0	0
CC(C)[C@@H]1NC(=O)[C@H](CCCCN)NC(=O)[C@H](Cc2c[nH]c3ccccc23)NC(=O)[C@H](Cc2ccc(O)cc2)NC(=O)[C@H](C)N(C)C(=O)[C@H](Cc2ccccc2)NC1=O	0	0	0	0	0	0
Cc1cc(C(F)(F)F)c2c(N)c(C(=O)Nc3cc(C)on3)sc2n1	0	1.2e-08M	0	0	0	0
COc1ccc(-n2c(=O)c(CCc3ccccc3)nc3cnc(N4CCN(C)CC4)nc32)cc1	0	1.22e-08M	0	0	0	0
COC(=O)c1ccc(C2/C(=C(/O)c3ccc(OC(C)C)cc3)C(=O)C(=O)N2c2cc(C)on2)cc1 (configuration not stated)	0	0	0	0	?	0
CN(C)c1ccc(C2C=C(c3ccc(Cl)cc3OC(F)F)Nc3ncnn32)cc1 (configuration not stated)	0	1.5e-08M	0	0	0	0
Cc1ccc(C2c3sc(=O)[nH]c3SC3C(=O)NC(=O)C32)cc1 (configuration not stated)	0	1.21e-08M	0	0	0	0
CN[C@H]1[C@H](O)[C@@H](O[C@@H]2[C@H](O)[C@@H](O[C@H]3OC(CN)=CC[C@H]3N)[C@@H](N)C[C@H]2N)OC[C@@]1(C)O	0	?	0	0	0	0
